# Screening results as filed in PubChem BioAssay.
# Rows were chosen to be rich in hits. Some 21% of all compounds tested hit in one or more screens of this group.
# Pf growth 96h = inhibits malaria parasite growth, 96 h; P. falciparum luciferase reporter growth, 96 h; Potency, µM (series often up to 28.7 µM), actives largely listed as inhibitors; actives 6.9% (n = 320,000)
#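 Parasite growth measured via integrated firefly luciferase reporter in P. falciparum. Infected erythrocytes at 2% hematocrit, 0.05% parasitemia final were treated 96 hours at 37 C under 5% CO2, and luminescence was read.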
# HCMV inh = blocks human cytomegalovirus replication | HFF cells, HCMV-luciferase reporter, 72 h; hits give low values | activity change, negative = inhibition, % at 57.5 µM | actives 4.5% (n = 410,000) | AID 1259415; in the data active = activity change below about -60%; inconclusive = no clear call, values can overlap the other calls; inactive = above about -39%
#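 Two compound doses tested in HFFs infected with HCMV-luciferase, MOI 1 PFU/cell, 72 h at 37C. Lysate luminescence read with OneGlo; data normalized against buffer-only and 10uM Salinomycin inhibitor controls.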
# Cycloheximide cs = counter-screen hit for Shiga toxin inhibitors, cycloheximide; cell reporter, cycloheximide protein synthesis inhibition counterscreen; actives 12% (n = 300,000); AID 2314; max response, %; in the data active = max response mostly above about 13%, no sharp cut-off; inactive = mostly below about 14%; note: read at 38.3 µM for the half of the compounds with a filed dose
# HCV inh = inhibitors of hepatitis C virus infection; Huh7.5.1 HCVcc-Cre infection, luciferase reporter, 44 h; Potency, µM (series often up to 41.8 µM), usual class: inhibitors; actives 3.4% (n = 340,000)
#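 Cells (1,000/well) were plated 4 h before compound, then infected with HCVcc-Cre virus (~0.5 moi). After 44 h further culture, infection was read as luciferase luminescence following a 15 min substrate incubation at room temperature.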
# Pf growth 48h = inhibits P. falciparum growth in the first generation, 48 h. P. falciparum luciferase growth in erythrocytes, 48 h. Potency, µM (titrated, usually from 28.7 µM), hits mostly inhibitors. actives 5.9% (n = 310,000)
#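 Cell-based growth assay: transgenic P. falciparum expressing firefly luciferase, cultured in red cells within RPMI 1640 containing 0.5% w/v Albumax, 24 mM bicarbonate and gentamycin. A drop in luciferase activity indicates inhibition.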
# Shiga inhibitor = blocks Shiga toxin action in Vero cells; Vero cells, Shiga toxin protein synthesis inhibition reporter; inhibition, % at 38.7 µM; actives 9.2% (n = 290,000); in the data active = inhibition mostly above about 28%, no sharp cut-off; inactive = mostly below about 43%
# Numbers stand for hits; n = inactive; u = inconclusive; x = not tested or not shown. Unless noted, calls come from the whole dose curve; as a rule, active = well fitted inhibition curve with a large enough effect; inconclusive = small, poorly fitted or top-dose-only effect, or another doubt; inactive = no such curve, though single readings can be large or run the other way.
SMILES,Pf growth 96h,HCMV inh,Cycloheximide cs,HCV inh,Pf growth 48h,Shiga inhibitor
Cc1ccc(Nc2ncnc3sc(C)c(C)c23)cc1C,x,n,31,u,n,n
Oc1ccccc1CNn1cnnc1,n,-100.4,n,n,n,n
CCOC(=O)Cc1ccc(NC(=O)N2CCC(CN3CCC(C)CC3)CC2)cc1,x,n,x,x,x,x
COc1ccccc1OCC(=O)Nc1ccc(Cl)cc1,n,n,24,n,n,51
COc1ccc(Cl)cc1NC(=O)c1cc(-c2cc(C)ccc2O)n[nH]1,2.3µM,n,n,n,1.9µM,n
O=C(c1ccccc1)c1ccccc1N1C(=O)C=CC1=O,n,-93,n,u,u,n
Cc1cc(C)c(OCCCCCn2ccnc2)c(C)c1,n,n,n,n,13.1µM,n
Cc1ccc(NS(=O)(=O)c2ccc3c(c2)oc(=O)n3C)cc1,2.6µM,-63,n,n,n,n
CCCC(=O)NC(=S)Nc1ccc(Cl)cn1,n,-69,30,n,n,n
NC(=O)c1ccc(Oc2ncc(C(F)(F)F)cc2Cl)cc1,n,n,n,n,u,n
O=C1C(=O)N(CCCN2CCOCC2)C(c2ccc(F)cc2)/C1=C(\O)c1ccc2c(c1)OCCO2 (stereo not drawn),u,n,n,n,n,n
COc1ccc(CN2C(=NC(=O)C3CC3)SC3CS(=O)(=O)CC32)cc1 (stereo not drawn),n,n,n,n,n,n
CC(C)(C)C(=O)Nc1ccc(Cl)c(-c2nc3ccccc3[nH]2)c1,x,n,x,x,x,x
Cc1ccc(OCc2cc(C(=O)NC3CCOC3)no2)cc1C (stereo not drawn),n,n,20.2,n,n,25.2
COCCCNC(=O)c1nnn2c1nc(N)c1cc(Cl)ccc12,x,n,x,x,x,x
CCS(=O)(=O)N1CCc2cc(C(=O)Nc3cccc(C)c3C)ccc21,x,n,x,x,x,x
Cc1ccc(S(=O)(=O)C(CNS(=O)(=O)c2ccc(F)c(C(F)(F)F)c2)c2ccco2)cc1 (stereo not drawn),x,n,x,x,x,x
COc1ccc(OC)c(NC(=O)N2CCN(Cc3nc4ccc(C)cc4o3)CC2)c1,x,n,x,x,x,x
CCc1ccc(NC(=O)c2ccc(F)c(S(=O)(=O)NCCc3ccc(OC)c(OC)c3)c2)cc1,x,-83.3,x,x,x,x
COC(=O)c1ccc(NC(C)=O)o1,n,n,n,n,n,n
Cc1ccc(CNC(=O)c2cc(C3CC3)nc3c2cnn3C(C)C)cc1,u,n,x,u,13.1µM,x
C=CCn1c(SCC(=O)NCC(c2ccccc2)N(C)C)nnc1C1CCCCC1 (stereo not drawn),n,n,x,n,u,x
Cc1ccc(C#CC[N+](C)(C)CC#Cc2ccccc2)cc1,5.86µM,n,n,n,2.33µM,n
Cc1csc(SCC(=O)N2CCN(S(=O)(=O)c3ccccc3)CC2)n1,n,n,n,n,n,n
CCOC(=O)c1c(Cc2cccc(Cl)c2)c[nH]c1C,u,-62,n,n,n,n
SMILES,Pf growth 96h,HCMV inh,Cycloheximide cs,HCV inh,Pf growth 48h,Shiga inhibitor
COc1cccc(-c2nc(C=O)cs2)c1,n,n,n,n,n,30.7
Cc1ccccc1OCc1nc2c3c(ncn2n1)-c1ccccc1CC31CCCC1,5.22µM,n,n,u,u,n
Cn1c(N)nc2nc(CCc3ccccc3)c(=O)[nH]c2c1=O,n,n,n,n,n,n
CCCC(=O)Nc1ccc(NC(=O)c2cc3ccccc3o2)c(OC)c1,n,n,38,u,n,x
CN(Cc1ccc2nonc2c1)Cc1nc(Cc2cccc(F)c2)no1,13µM,n,n,n,u,n
Cc1cc(NC(=O)CCNS(=O)(=O)c2cccc3nsnc23)ccc1Br,x,n,x,x,x,x
O=C(Nc1ccccc1N1CCOCC1)c1cccc([N+](=O)[O-])c1,u,n,n,n,n,n
CSc1ccccc1NC(=O)COc1ccc2c(c1)OCO2,x,n,x,u,x,x
COc1cccc(N2CCN(S(=O)(=O)c3ccc(-c4cc(C(F)(F)F)on4)s3)CC2)c1,x,n,x,x,x,x
CCOc1ccc(-c2[nH]ncc2-c2ccc(Cl)cc2)c(O)c1,3.3µM,-86,n,n,8.3µM,n
Cc1cc2c(cc1C)N(CC(=O)N1CCCC1)C(=O)CC(c1ccccc1)=N2,x,n,33,n,x,56
COc1ccccc1-n1c(/C=C/c2ccccn2)nc2ccccc2c1=O,u,-101,n,u,u,n
O=C(c1ccc(S(=O)(=O)N2CCCC2)cc1)N1CCC(CN2C(=O)c3cccc4cccc(c34)C2=O)CC1,1.31µM,u,n,n,11.7µM,n
CCC(Sc1nc2nccnc2c(=O)n1Cc1ccc(C)cc1)C(=O)NC1CCCCC1 (stereo not drawn),x,n,x,x,x,x
CCOC(=O)N1CCN(C(=O)CCNS(=O)(=O)c2cc(Br)cnc2N)CC1,n,n,n,n,n,n
Cc1cccc(C(=O)N2CCN(c3ccc(C(F)(F)F)cn3)CC2)c1C,n,u,n,u,x,n
Cc1noc2ncnc(N3CCN(c4cccc(Cl)c4)CC3)c12,u,-72,n,10µM,u,n
CN(C)c1cccc2c1c(NC(=O)c1ccc(Cl)cc1)nn2C,u,n,n,u,n,n
CSc1ccc(NC(=O)N2CCC(C(=O)c3ccc(F)cc3)CC2)cc1,n,u,n,u,n,n
COc1cccc(/C=C/C(=O)OCC(=O)Nc2ccccc2Sc2ccccc2)c1,n,-64.8,n,n,n,n
CCCn1c(CC)nc([N+](=O)[O-])c1Sc1ncn[nH]1,x,n,x,x,x,x
CC(=O)Nc1cc(C(=O)N2CCC3(CC2)OCCO3)ccc1S(=O)(=O)c1ccc(C)cc1,n,n,n,n,n,n
O=C(Nc1ccccc1)OCC(CN1CCCCC1)OC(=O)Nc1ccccc1 (stereo not drawn),u,n,n,n,u,n
